# Source: PubChem
# Pf apPOL block = Pf-apPOL DNA polymerase inhibition; 210,000 compounds, 0.25% hits; inhibition, % at 10 µM; Recombinant Pf-apPOL, molecular beacon fluorescence, 1.5 h; AID 1794808
# mHTT-CaM PPI inh = disrupts binding of mutant huntingtin to calmodulin; P42858; AlphaScreen His-mHTT/GST-CaM binding, luminescence; inhibition, % at 15 µM; 190,000 compounds, 3.6% hits; AID 1671202;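 note: 0% = both proteins with DMSO and 100% = one protein alone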
# Numbers without * were called inactive; / = no result shown. Shown are actives, neighbours in structure and some others; about 3.6% of the full set was active somewhere. Cut-off read from the data, not from the text of the source: active = inhibition above about 50%; inactive = the rest.
SMILES,Pf apPOL block,mHTT-CaM PPI inh
O=C(COc1ccccc1)NCC1CC(=O)N(Cc2ccc(F)cc2)C1 (stereo not given),-6.2,-5.9
O=C(NN1CCOCC1)c1cccc(Br)c1,-7.6,3.0
CCn1cc(C(=O)NCCN(C)C)c2cc(OC)c(OC)cc2c1=O,-1.6,-3.0
COc1cccc(C(=O)Nc2cc(C(=O)N3CCC(C)CC3)cn(C)c2=O)c1OC,-2.1,14.8
CC(=O)NC(c1ccco1)c1cc([N+](=O)[O-])c2cccnc2c1O (stereo not given),-5.3,100.0*
CN(C)c1ccc(C(O)c2nc3ccccc3n2Cc2ccccc2)cc1 (stereo not given),-7.2,50.3*
Cc1c(C2CCN(C(=O)c3cccnc3)CC2)noc1N,1.4,-0.5
Cn1nc(C(=O)NCc2ccc(Cl)cc2)c2c1CCN(C(=O)Cc1ccccc1)C2,2.5,94.8*
COc1ccccc1N1CCN(C(=O)CC(c2ccccc2)c2ccccc2)CC1,1.9,75.8*
CC(C)C(=O)Nc1ccc2oc(-c3ccncc3)nc2c1,5.3,3.0
COCCCNC(=O)N1CCCCCC1c1ccc(Cl)cc1 (stereo not given),72.2*,4.0
O=C(NCc1ccccc1F)C1CCCN(c2nnc3ccc(Cl)cn23)C1 (stereo not given),-0.5,7.6
C=C[C@H](CC(C)C)N(Cc1ccccc1)S(=O)(=O)N(Cc1ccccc1)[C@@H](C=C)CC(C)C,-3.4,-11.5
O=C(c1ccccc1)N1CCC(n2c(-c3ccco3)nc3cccnc32)C1 (stereo not given),-4.1,6.8
COc1ccc(C2C(C#N)=C(N)N(c3ccc(Cl)cc3)C3=C2C(=O)CCC3)cc1OC (stereo not given),0.8,29.0
COc1ccc(NC(=O)c2ccc(-c3ccc([N+](=O)[O-])cc3OC)o2)cc1Cl,-6.6,41.7
O=C(Nc1ccc(F)cc1F)C1CCc2nc(N3CCOCC3)ncc2C1 (stereo not given),-20.0,3.3
N#COc1ccc(Nc2ccc(OC#N)cc2)cc1,5.3,95.1*
O=C1NC(=Nc2ccccc2)S/C1=C/c1ccccc1Br,-0.2,-1.0
Cc1ccccc1NCN1C(=O)S/C(=C\c2ccccc2)C1=O,0.1,53.0*
COc1ccc(-c2csc(Nc3cc(C)ccn3)n2)cc1OC,1.8,47.0
N#CC1=C(S)NC(O)(c2ccccc2)C([n+]2ccccc2)C1c1ccccc1Br (stereo not given),-4.2,77.0*
Cc1cc(C)c(S(=O)(=O)N2CCc3ccccc3C2)cc1[N+](=O)[O-],-11.2,0.2
O=C(NC1=NCCS1)c1ccc2nc(-c3ccco3)c(-c3ccco3)nc2c1,-3.9,71.6*
CCOC(=O)N1CCN(C(=O)Cc2cc(-c3ccc4c(c3)CC(C)O4)on2)CC1 (stereo not given),-1.9,0.2
SMILES,Pf apPOL block,mHTT-CaM PPI inh
COc1cc(OC)cc(C(=O)N2CCCC2c2nc(-c3ccccc3OC)no2)c1 (stereo not given),-2.2,6.5
CCNC(=O)c1ccc2c(c1)Sc1ncccc1C(=O)N2C(C)C,-1.2,3.8
NC1=NNC(c2ccccc2)=CS1,-1.6,53.4*
N#Cc1ccc(C(=O)N2CCC(CCOc3ccccc3)CC2)cc1,0.5,-6.0
COc1ccccc1C(=O)N1CCCN(c2cc(-c3ccccc3)[nH]n2)CC1,-2.4,56.9*
Brc1cccc(CN2CCC(N3CCCCC3)CC2)c1,3.3,10.3
Cc1cccc(NC(c2ccc(Br)cc2)c2ccc3cccnc3c2O)n1 (stereo not given),4.0,97.0*
O=C(c1n[nH]c2c1CCCC2)N1CCc2c(nc3cc(-c4ccccc4Cl)[nH]n3c2=O)C1,-3.5,59.4*
COCCN1COc2ccc3c(=O)c(-c4ccccc4OC)c(C)oc3c2C1,2.2,-6.6
CN(CC#N)C(=O)C1=C(c2ccccc2)OCCS1,0.3,-2.0
CCCCC(=O)NC(c1ccccc1OC)c1cc(Cl)c2cccnc2c1O (stereo not given),-10.7,7.0
Cn1cnc2c1CN(CC(=O)NCc1cccc(C(F)(F)F)c1)CC2,-6.3,68.1*
Cc1ccc(/C=c2\sc3n(c2=O)C(N)=C(C#N)C(c2ccc(C)o2)C=3C#N)o1 (stereo not given),6.8,59.0*
Cn1cc(C(=O)NCCn2nc(-c3ccco3)ccc2=O)nn1,1.4,-4.9
O=C(Nc1ccc(F)cc1)N1CCC2(CC1)Nc1cc(F)ccc1-n1cccc12,0.2,47.8
Cc1ccsc1CNC1CCN(c2ccc(C(=O)Nc3ccccc3)cn2)C1 (stereo not given),1.3,17.4
O=C(Nn1cnc2c(cnn2-c2ccc(F)cc2)c1=O)c1ccccc1C(F)(F)F,-3.2,9.8
NC(=O)c1cc2cc(Br)ccc2oc1=Nc1ccc(Br)cc1,1.0,6.0
COc1ccc(NC(=O)NC(c2ccccc2)c2ccccc2)cc1OC,-4.8,61.9*
O=C(CCc1csc(NC(=O)Nc2ccccc2)n1)Nc1nc2ccccc2s1,40.2,-3.7
NC(=S)c1cc(Br)cc(Br)c1,42.8,/
COc1ccc(C2CC(=O)C3=C(C2)Nc2ccccc2NC3c2ccc(N(C)C)cc2)cc1OC (stereo not given),0.4,52.0*
